This is an account of results in PubChem BioAssay AID2685 (National Center for Advancing Translational Sciences (NCATS), 2010).

The whole screen tested about 320,000 compounds, of which about 2,100 (0.66%) were called active. Roughly 53% stayed inconclusive and do not appear here. Calls come from the whole dose curve; as a rule, active = well fitted inhibition curve with a large enough effect in the signal ratio, with a control signal flat (not every such curve was filed as active); inconclusive = small, poorly fitted or top-dose-only effect, or effect the other way, or a change in a side signal; inactive = flat fitted curve, though single readings scatter; the % refers to the signal ratio. For the sample, actives were picked, then their nearest neighbours and some compounds at random.
Potency is the fitted concentration of half-maximal effect.

The test can be described thus: qHTS Assay for Lipid Storage Modulators in Drosophila S3 Cells.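 For cell number change: cells counted by Cell Tracker Red CMTPX staining in the red channel.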 For lipid storage change, negative = inhibition: % is set by controls: 0 for no effect and ±100 for the full control effect. Conditions: BODIPY lipid droplet fluorescence, 18-24 h, cells fed with added oleic acid; cell number change: measured here: cell count max response; series mostly up to 46.1 µM; lipid storage change, negative = inhibition: at the top concentration. A digest of the protocol:
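Laser-scanning cytometry quantifies lipid droplet accumulation (500–530 nm total intensity; droplet/cell object ratio) in oleic acid-fed (400 uM added) Drosophila S3 cells treated with a concentration series. 20 uM Triacsin C defined 100% inhibition.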
For `CC(C)n1c(N)c(C#N)c2ccc([N+](=O)[O-])cc2c1=O`, the “lipid storage change, negative = inhibition” value was -3.14% (inactive) and the cell number change worked out at 17.3%. `COCCc1nn2c(=O)cc(COC(=O)c3cc(OC)c(OC)c(OC)c3)nc2s1`: the “lipid storage change, negative = inhibition” value is -24.2% (inactive). As for `COc1ccccc1CNC(=O)CCCc1nnc2n(C)c(=O)c3sccc3n12`, the Potency is 1.3 µM (active) and the cell number change is 11.8%.

On to `CNC(=S)NNC(=O)c1ccc(=O)n(Cc2ccc(Cl)cc2Cl)c1`, for which the cell number change is -1.09% and the lipid storage change, negative = inhibition is 14.6% [at 9.22 µM] (inactive). For `CCOC(=O)C(=O)C1=C(N2CCOCC2)/C(=C\c2cccc([N+](=O)[O-])c2)CC1` the same measures were -9.52% and 4.84% (inactive). For the compound `Cc1ccc(S(=O)(=O)NCCC(=O)NCCOc2ccccc2)cc1`, the cell number change was found to be 2.02% and the lipid storage change, negative = inhibition is -20.7% [at 0.0737 µM] (inactive). Turning to `CCOC(=O)C1(C)NC(c2ccc(O)cc2)C2C(=O)N(c3ccccc3)C(=O)C21` (stereo unspecified), the Potency was 20.6 µM (active) and the cell number change stood at 13.7%. On to `COc1ccccc1CNC(=O)N1CCN(S(=O)(=O)c2ccc(Cl)cc2)CC1`, for which the Potency is 0.13 µM (active) and the cell number change is 1.35%. Take `Cc1cc(C)c(OCC(O)CNC(C)(C)C)c(C)c1` (stereo unspecified): the “lipid storage change, negative = inhibition” value was -0.87% (inactive) and the cell number change was 1.51%. For `O=C(CCN1C(=O)/C(=C\c2ccccc2)SC1=S)N1CCCCC1` the same measures were -17.1% (inactive) and 9.57%. As to `N#C/C(=C\C1=C(N2CCOCC2)C(=C/c2cccc([N+](=O)[O-])c2)/CC1)C(=O)Nc1ccccc1F`, the Potency was 2.06 µM (active) and the cell number change was found to be 1.41%. In the case of `COc1cc(C(=O)Nc2cccc(-c3nc4ccccc4o3)c2C)cc(OC)c1OC`, the “lipid storage change, negative = inhibition” value is 8.65% (inactive) and the cell number change was determined as -6.82%. With `COc1ccc(-n2c(O)c(/C=N/NS(=O)(=O)c3cccc([N+](=O)[O-])c3)c3ccccc3c2=O)cc1OC`, the Potency is 16.4 µM (active) and the cell number change was -20.8%. For `Cc1cc(C)c2nc(N(CCCN(C)C)C(=O)C3=COCCO3)sc2c1`, the compound was called inactive and the cell number change was -20%.

Turning to `O=C(NCc1cccc(Cl)c1)C1CCC(=O)N(CCN2CCOCC2)C1` (stereo unspecified), the “lipid storage change, negative = inhibition” value was 33% (inactive) and the cell number change was 19%. For `COc1cc(NC(=O)CNc2ccc(Cl)c(S(=O)(=O)N3CCOCC3)c2)cc(OC)c1` the same measures were -3.31% (inactive) and -14.4%.

With `CCN1C(=O)[C@H]2[C@@H](c3ccc(C)cc3)N3C(=O)N(c4ccccc4)C(=O)[C@@]3(CC)[C@H]2C1=O`, the call was inactive and the cell number change was 16.2%. On to `O=C(CN1C(=O)c2ccccc2C1=O)Nc1ccccc1C(=O)NC1CCCCCC1`, for which the “lipid storage change, negative = inhibition” value is 5.16% (inactive) and the cell number change is 2.31%. `NS(=O)(=O)c1ccc(CNC(=O)c2cc(=O)c3cc(Cl)ccc3o2)cc1`: the “lipid storage change, negative = inhibition” value is -0.959% (inactive) and the cell number change was determined as -18%. The like results for `COc1ccc(CNC(=O)c2cc(=O)c3cc(C)c(C)cc3o2)cc1` were, in that order, 25% (inactive) and 22.5%. Consider `O=C(Cn1cnc2ccccc2c1=O)NCCC(=O)Nc1ccc(F)cc1`, for which the “lipid storage change, negative = inhibition” value was -9.21% (inactive) and the cell number change was determined as 20.1%. Take `O=C(CCN1CCCC1)Nc1cccc(Br)c1`: the “lipid storage change, negative = inhibition” value is 8.6% (inactive) and the cell number change is -0.144%. On to `CN(c1ccccc1)S(=O)(=O)c1cccc(NC(=O)CN2CCc3ccccc3C2)c1`, for which the result was inactive. For the compound `CCOc1cccc(CN2CCC(Oc3ccc(C(=O)NCc4ccccn4)cc3)CC2)c1`, the call was inactive.

For the compound `O=C(/C=C/c1cccc([N+](=O)[O-])c1)N1CCN(C(=O)c2ccco2)CC1`, the “lipid storage change, negative = inhibition” value is 13.1% (inactive) and the cell number change was 23.6%. For the compound `COC(=O)Cn1c(=NC(=O)c2cc(OC)cc(OC)c2)sc2cc(OC)ccc21`, the “lipid storage change, negative = inhibition” value was -18.2% (inactive) and the cell number change is -0.279%. As for `CN(/N=C/c1cc(Cl)ccc1O)C1=NS(=O)(=O)c2ccccc21`, the Potency was 3.66 µM (active) and the cell number change is 12.6%. For the compound `CC1OC2(OC1C)C(=O)Nc1ccccc12` (stereo unspecified), the outcome was inactive. Same read-out and setting: under `O=C(CSc1ncn[nH]1)Nc1cc(S(=O)(=O)N2CCCC2)ccc1Cl` stands “inactive”. For the compound `CCCNC(=O)Cn1c(=O)/c(=C\c2ccc(-c3cccc([N+](=O)[O-])c3)o2)s/c1=C\C(=O)C(C)(C)C`, the compound was classed as inactive and the cell number change was 0.916%. Turning to `Cc1nc2cc(Nc3nnc(-c4ccccc4)c4ccccc34)ccc2n1C`, the Potency is 11.6 µM (active) and the cell number change is -29.7%.

In the case of `N#CC1(NC(=O)COc2ccccc2[N+](=O)[O-])CCCCC1`, the call was inactive. As to `O=C1S/C(=C\c2ccccc2)C(=O)N1CC(O)Cn1c2ccccc2c2ccccc21` (stereo unspecified), the Potency is 9.2 µM (active) and the cell number change was 8.53%. For `CCOc1ccc(NC(=O)Nc2cc(OCC(F)(F)F)cc(OCC(F)(F)F)c2)cc1`, the Potency was 5.8 µM (active) and the cell number change stood at -25.7%. Take `O=C(NCC1CCCN1S(=O)(=O)c1ccccc1)C(=O)NC1CC1` (stereo unspecified): the compound was called inactive.

As to `O=C(Nc1cccc(C(F)(F)F)c1)c1cncs1`, the compound was classed as inactive.

For the compound `Cc1ccccc1Nc1nccc(N(C)C)c1C#N`, the “lipid storage change, negative = inhibition” value is -15.1% (inactive) and the cell number change was -17.6%. For `CC(C(=O)Nc1ccccc1)N1CCN(C(=O)c2ccco2)CC1` (stereo unspecified) the same measures were 19% (inactive) and 13.4%. Consider `C[C@H](NC(N)=O)C(=O)Nc1ccc2c(c1)OCO2`, for which the “lipid storage change, negative = inhibition” value was -4.55% (inactive) and the cell number change was -6.18%. In the case of `CN(C)S(=O)(=O)c1cccc(C(=O)NCCNC(=O)c2cccc(S(=O)(=O)N(C)C)c2)c1`, the “lipid storage change, negative = inhibition” value is -11.8% (inactive) and the cell number change was found to be -23.4%.

As to `Clc1ccc(-c2nnc(N3CCOCC3)o2)cc1`, the “lipid storage change, negative = inhibition” value was 4.05% (inactive) and the cell number change is 3.72%. For `CN1CCN(S(=O)(=O)c2csc(C(N)=O)c2)CC1`, the “lipid storage change, negative = inhibition” value is 2.59% (inactive).

For the compound `Cc1ccc(CNC(=O)C(NS(=O)(=O)c2cccs2)C(C)C)cc1` (stereo unspecified), the “lipid storage change, negative = inhibition” value is 20.5% (inactive) and the cell number change came out at 20.4%. `O=C(CSc1nccc(=O)[nH]1)Nc1ccc(N2CCOCC2)cc1`: the “lipid storage change, negative = inhibition” value was 10.1% (inactive) and the cell number change was determined as 4.96%. The like results for `C=CCn1c(=N)n(CC(=O)OCC)c2ccccc21` were, in that order, -3.21% (inactive) and 2.48%.
